Measured values as given in PubChem BioAssay AID748 (Sanford-Burnham Center for Chemical Genomics, 2007).
Among all 96,000 compounds or so, about 100 (0.1%) were called active. The list comes from a sample in which actives are over-represented; it also holds similar structures and randomly drawn compounds. Potency and affinity values are given separately. A number with no mark means an inactive call.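 How the source made its calls: active means displacement above 50% at 20 µM plus a fluorescence interference ratio under 1.5; inactive means the rest.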

The molecules below were run against Bcl-2-like protein 10 (Homo sapiens) (UniProt Q9HD36) (assay: Bcl-B/TR3 peptide binding disruption – biochemical, fluorescence polarization, FITC-TR3 peptide, selectivity assay for Bfl-1 inhibitor project, primary screen (AID 748;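 further: plate controls were wells without compound for no effect and wells lacking Bcl-B protein for full effect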)). Details: FP displacement of FITC-TR3 peptide from Bcl-B; at 20 µM; hits give high values.

Row | SMILES | displacement [%]
1 | CCCCOc1ccc(C(=O)Nc2ccc(N3CCN(C)CC3)cc2)cc1 | -3.7
2 | CCc1cn(S(=O)(=O)c2ccccc2OC)nc1N | -3.2
3 | O=C(NCc1ccncc1)C1CCCCC1 | -9
4 | Cn1c(=O)[nH]c(=O)c2c1nc(Br)n2CC(O)c1ccccc1 (centres undefined) | 6.4
5 | CC(=O)c1ccc2c(c1)C1C=CCC1C(c1ccncc1)N2 (centres undefined) | -8.3
6 | Clc1ccc2nc(CN3CCCCC3)cn2c1 | 10.1
7 | COC(=O)[C@H](Cc1ccccc1)NC(=O)NCc1ccc(S(N)(=O)=O)cc1 | 3
8 | COc1ccc(Cl)cc1C(=O)Nn1c(C)nc2ccccc2c1=O | -6.8
9 | CCOC(=O)C(Cc1ccccc1)NC(=O)Cn1nnc(-c2ccc(SC)cc2)n1 (centres undefined) | -16.2
10 | COc1ccc(C(C)=O)c2c(O)cccc12 | -7
11 | COc1ccc(OCC(=O)N/N=C/c2ccc(O[C@@H]3O[C@H](CO)[C@@H](O)[C@H](O)[C@H]3O)cc2)cc1 | -3.2
12 | CCCOC(=O)Cc1n[nH]c(=O)[nH]c1=O | -2.4
13 | COc1cc(-c2nnc(SCc3cc(=O)oc4cc(C)ccc34)o2)cc(OC)c1OC | -10.8
14 | Nc1nonc1OCCc1ccccc1 | 2.7
15 | COc1ccc(CC(=O)OCC(=O)Nc2ncc(Cl)cc2Cl)cc1OC | 3
16 | Cc1c(C(=O)Nc2cccc3cccnc23)oc2ccccc12 | 10.7
17 | CCCNC(=O)c1c(N)n(-c2ccc3c(c2)OCO3)c2nc3ccccc3nc12 | 8.6
18 | CCOC(=O)c1cc(CC)sc1NC(=O)CCC(=O)O | 1.7
19 | CC1=Nc2cccc3cccc(c23)N1 | 2.9
20 | O=C1CC(=O)C(n2cncn2)C(c2c(F)cccc2Cl)C1 (centres undefined) | 1.3
21 | O=C(COC(=O)CCCN1C(=O)c2ccccc2C1=O)Nc1ncc(Cl)cc1Cl | 43.6
22 | COc1ccc(C(=O)c2coc3ccc(O)c(CN4CCCCC4)c23)cc1 | -2.5
23 | COC(=O)c1ccccc1NC(=O)c1noc2c1CCCC2 | -7.7
24 | CCN(CC)CCC(=O)NC(C)(C)Cc1ccc(O)cc1 | -7.8
25 | Cc1ccc(C(=O)NC2CCCc3ccccc32)o1 (centres undefined) | 1.5

Row | SMILES | displacement [%]
26 | COc1ccccc1NC(=O)CNC(=O)c1ccc(F)cc1 | -4.7
27 | Cc1nc2sc3c(c2c(=O)[nH]1)CCC3 | -1.1
28 | Cc1cccc(OCCCC(=O)Nc2ccc(N3CCCCC3)cc2)c1C | -5.7
29 | CC(=O)N1N=C(c2ccc3nccnc3c2)CC1c1ccccc1 (centres undefined) | 6
30 | Cc1cc2c(c(=O)n1CC1CCCO1)C(c1ccco1)C(C#N)=C(N)O2 (centres undefined) | -1.3
31 | CCOC(=O)C1CCN(C(=O)Nc2ccc3nc(-c4ccco4)c(-c4ccco4)nc3c2)CC1 | 95.6
32 | c1coc(-c2nc3ccccc3nc2-c2ccco2)c1 | 22
33 | CCCCn1c(CCC(=O)O)ccc1-c1cccs1 | 4.3
34 | Cc1ccc(C=C2C(=O)c3ccccc3C2=O)s1 | 4.7
35 | CCS(=O)(=O)N1CCN(c2cccc(C)c2C)CC1 | 4.1
36 | Cc1ccc2cccc(SCC(=O)N3CCOCC3)c2n1 | 1.9
37 | Cc1ccc(NC(=O)CCn2nc(C)cc2C)c(C)c1 | -5
38 | O=C(Nc1ccc(F)cc1F)c1cc2ncc(Br)cn2n1 | -2.9
39 | CN(C)S(=O)(=O)N(CC(=O)Nc1ccc(F)c(F)c1)c1ccccc1 | 18
40 | CN(C)S(=O)(=O)c1ccc(C(=O)Nc2nnc(Cc3ccccc3)s2)cc1 | -6.2
41 | COc1cc(NC(=O)COC(=O)c2nc3nc(C)cc(C)n3n2)cc(OC)c1 | 0.7
42 | Cc1ccc(S(=O)(=O)Cc2ccc(C(=O)N3CCCC3)o2)cc1 | -6.7
43 | CCOC(=O)Cn1c(=O)oc2cc(S(=O)(=O)N3CCC(N4CCCCC4)CC3)ccc21 | 10
44 | COCCn1c(SCC(=O)Nc2nc(C)c(Cl)cc2Cl)nc2ccccc21 | -7.3
45 | O=C(Nc1ccc(N2CCN(c3ccc(O)cc3)CC2)cc1)Oc1ccccc1 | -11.2
46 | O=S1(=O)CCC(NS(=O)(=O)c2cccc3cccnc23)C1 (centres undefined) | -3.6
47 | Cc1ccc(-c2csc(N3N=C(c4ccccc4)/C(=C\c4ccc(N(C)C)cc4)C3=O)n2)cc1 | -1.8
48 | COc1ccc(C(CNC(=O)c2ccc(S(=O)(=O)N3CCOCC3)cc2)N2CCCCC2)cc1 (centres undefined) | 0.7
49 | CC(CC(=O)N1CCc2ccccc21)c1ccccc1 (centres undefined) | 6.2
50 | O=C(Cc1ccc(Cl)cc1)Nc1ccc(N2CCCC2)cc1 | -84

Row | SMILES | displacement [%]
51 | CCn1nc(C)c(NC(=O)CCSc2nc(-c3ccco3)cc(C(F)(F)F)n2)c1C | -7
52 | c1csc(Cn2c(-c3cccs3)nc3ccccc32)c1 | -27.7
53 | C=CCn1c(SCC(=O)NC2CCCC2)nc2scc(-c3ccco3)c2c1=O | 29.6
54 | Cc1ccc(-c2cc(C(F)(F)F)n3nc(C(=O)Nc4c(C)n(C)n(-c5ccccc5)c4=O)cc3n2)cc1 | -12.8
55 | CN(C)S(=O)(=O)N(Cc1ccc(Br)cc1)c1ccccc1 | 0
56 | COc1cccc2c1C(=O)CC2NC(=O)C(F)(F)F (centres undefined) | -17.1
57 | CCc1ccc(NC(=O)c2noc3c2CCCCC3)cc1 | -3
58 | O=C(OC1CCCCC1)c1ccc(NC(=O)C2CCCCC2)cc1 | 6.4
59 | Cn1c2ccccc2c2c(C(=O)NCc3ccco3)cn(C3CCCCC3)c(=O)c21 | 11.7
60 | COc1ccc2c(c1)c(=O)oc1cc(OCC(=O)NC3CC3)ccc12 | -27.3
61 | CC(=O)Nc1ccc(NC(=O)C(C)n2nc([N+](=O)[O-])c(Br)c2C)cc1 (centres undefined) | -5.9
62 | CC(=O)c1c(C)[nH]c(C(=O)Nc2c(C)n(C)n(-c3ccccc3)c2=O)c1C | 1
63 | Cc1ccc(S(=O)(=O)NCCC(=O)NC2CCCC2)cc1 | 2
64 | COc1ccc(-c2c(C)nn(-c3ccccc3)c2N)cc1 | -8
65 | COC(=O)CSc1nc2sc3c(c2c(=O)n1C1CCCCC1)CCN(C)C3 | -62.9
66 | CCn1c(SCC(=O)OC)nc2sc3c(c2c1=O)CCC3 | 46.6
67 | O=C(Nc1ccc2nsnc2c1)N1CCCCCC1 | 1.1
68 | COc1c(/C=N/Nc2ccc([N+](=O)[O-])cc2[N+](=O)[O-])c(C)nn1-c1ccccc1 | -2.4
69 | Cc1cc(=O)oc2ccc(OCC(=O)N3CCC(C)CC3)cc12 | -6.2
70 | COc1ccc(OC)c(C2=NO[C@@H]3C(=O)N(c4cc(Cl)ccc4OC)C(=O)[C@H]23)c1 | 6
71 | Cc1ccc(O)c(C(=O)c2cnn(-c3ccccc3)c2)c1 | -8.5
72 | CCOC(=O)C1CCN(Cc2nc3ccccc3c(=O)n2-c2ccc(F)cc2)CC1 | -6.2
73 | Cc1nnc(-c2cccc(Br)c2)c2cn(-c3ccccc3Cl)nc12 | 7.2
74 | c1ccc(Sc2cnc3ccccc3n2)cc1 | -0.3
75 | O=c1c2cc(N3CCOCC3)ccc2[nH]c(=S)n1CCCN1CCCC1 | 13.1

Row | SMILES | displacement [%]
76 | COc1ccc(CC(=O)OCC(=O)Nc2ncc(Cl)cc2Cl)cc1 | 41.3
77 | CCOC(=O)C1CCCN(C/C(O)=C(\C#N)c2nc(-c3ccc(Cl)cc3)cs2)C1 (centres undefined) | 0
78 | CC1(CC(=O)O)SC(=O)NC1=O (centres undefined) | -6
79 | CCOC(=O)c1[nH]c(C)c(/C(O)=C2\C(=O)C(=O)N(CCCN3CCOCC3)C2c2cccnc2)c1C (centres undefined) | 5
80 | CCn1c(SCC(=O)c2ccc(O)c(O)c2)nnc1-c1ccc(C)cc1 | 33
81 | Cc1ccc(S(=O)(=O)N2CCOCC2)cc1C(=O)OCC(=O)N1c2ccccc2NC(=O)C1(C)C | 25
82 | O=C(NCN1CCN(c2ccccc2F)CC1)c1cccnc1 | -3.4
83 | CC(=O)NC12CC3CC(C1)CC(C(=O)OCC(=O)Nc1ncc(Cl)cc1Cl)(C3)C2 | 40.7
84 | O=C(COC(=O)c1ccccc1)NCc1ccco1 | 40.9
85 | CCOC(=O)c1ccccc1NC(=O)CC(C)CC(=O)O (centres undefined) | -5.5
86 | Cc1cc(NC(=O)COC(=O)C2CCN(S(=O)(=O)c3cccc(Cl)c3Cl)CC2)no1 | 1.9
87 | Cc1ccc(OCC(=O)Nc2ccc(N3CCOCC3)cc2)cc1 | 4.4
88 | Cc1cc(C)nc(Nc2ccc(C(=O)O)cc2)n1 | 1.7
89 | Clc1ccc(-c2nc3ccccc3n2OCc2ccccc2)cc1 | -9
90 | CCc1nnc(NC(=O)c2cnccn2)s1 | -1
91 | CC(/C=C/c1ccco1)=N/NC(=O)Cc1cccs1 | -47.4
92 | CCc1ccc(-n2nc3ccc(NC(=O)c4ccc5c(c4)OCO5)cc3n2)cc1 | -1
93 | Cc1ccc(S(=O)(=O)Cc2ccc(C(=O)N3CCN(Cc4ccccc4)CC3)o2)cc1 | 16.9
94 | Cc1ccc(S(=O)(=O)NCC(=O)OC(C)C(=O)Nc2ncc(Cl)cc2Cl)cc1 (centres undefined) | -1.5
95 | COc1ccc(N2Cc3cccc(C(=O)N4CCN(C(=O)c5ccco5)CC4)c3C2=O)cc1 | 36.1
96 | CC(=O)N1CCN(S(=O)(=O)c2ccc(S(=O)(=O)NC3CC3)cc2)CC1 | -5.1
97 | CN1CCN(c2ccc(NC(=O)Cc3ccccc3)cc2)CC1 | -5.5
98 | CCOc1cc(/C=C2\SC(=S)N(Nc3ccccc3)C2=O)ccc1O | -87.6
99 | COc1ccccc1-n1c(C)nc2cc(C(=O)O)ccc21 | -9.1
